According to PubChem BioAssay (NCATS):
Inconclusive results are not listed. A call without a number means that no potency is given here. Activity calls are given as the source filed them. Unless noted, calls follow the shape of the dose curve; as a rule, active = well fitted curve in the direction sought with a large enough effect; inconclusive = small, poorly fitted or top-dose-only effect, or another doubt; inactive = no such curve, though single readings can be large; an effect the other way counts as inactive or inconclusive.

What was measured:
[1] = HPAF-II Cancer Cell Toxicity qHTS against the NCATS CANVASS Library (AID 1347346); also: nearly all actives have a fitted effect of over 55% in size; also: potency is read from the fitted curve at half-maximal effect
In short: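 Luminescence from CellTiter-Glo, added after 72 h compound exposure and a 15 min room-temperature incubation, served as the viability readout. HPAF-II cells (1000/well) received an 11-point concentration series.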

[2] = U-118MG Cancer Cell Toxicity qHTS against the NCATS CANVASS Library (AID 1347351); also: potency is read from the fitted curve at half-maximal effect
In short: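 Toxicity is measured over 72 h of compound exposure at 37 degrees C under 5% CO2. Each well holds 1000 cells, pre-incubated for 4 hours before dosing across an 11-point range. CellTiter-Glo luminescence gives viability.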

[3] = A2780 Cisplatin Sensitive Ovarian Cancer Cell Toxicity qHTS against the NCATS CANVASS Library (AID 1347353); also: nearly all actives have a fitted effect of over 60% in size; also: potency is read from the fitted curve at half-maximal effect
In short: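 Luminescent ATP content (ATPLite, 10 min at room temperature) served as the read-out after cells had been exposed to compounds for 72 hours at 37 °C. Dosing followed an 11-point concentration series.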

[4] = HEK293 24hr Apoptosis Induction qHTS against the NCATS CANVASS Library (AID 1347359)
In short: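 Caspase-3/7 activation measured as luminescence from the DEVD-based Caspase-Glo reagent, 15 min at room temperature, following 24-hour compound treatment of HEK293 cells.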

[5] = test system: NAD(P)H diaphorase (Clostridium kluyveri); test: Diaphorse counterscreen qHTS: Assay Interference Panel against the NCATS CANVASS Library (AID 1347362)
In short: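 Counterscreen for coupling-enzyme interference: resorufin fluorescence from resazurin/NADH turnover, read after 5 min at room temperature. Compounds were tested over an 11-point series after 15 min dark preincubation with diaphorase in PBS-Tween.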

[6] = KB-3-1 Cancer Cell Toxicity qHTS against the NCATS CANVASS Library (AID 1347366); also: nearly all actives have a fitted effect of over 75% in size; also: potency is read from the fitted curve at half-maximal effect
In short: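 500 KB-3-1 cells/well; compounds pin-transferred, 11-pnt series; 72 hr, 37C/5% CO2; CellTiter-Glo, 10 min RT; luminescence read-out.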

[7] = biological target: Nuclear receptor subfamily 1 group I member 3 (Homo sapiens) (UniProt Q14994); test: qHTS for Constitutive Androstane Receptor (CAR) Antagonist screened against the NCATS CANVASS Library (AID 1347372); also: potency is read from the fitted curve at half-maximal effect
Sequence of Nuclear receptor subfamily 1 group I member 3 (Homo sapiens) (Q14994 whole entry, looked up): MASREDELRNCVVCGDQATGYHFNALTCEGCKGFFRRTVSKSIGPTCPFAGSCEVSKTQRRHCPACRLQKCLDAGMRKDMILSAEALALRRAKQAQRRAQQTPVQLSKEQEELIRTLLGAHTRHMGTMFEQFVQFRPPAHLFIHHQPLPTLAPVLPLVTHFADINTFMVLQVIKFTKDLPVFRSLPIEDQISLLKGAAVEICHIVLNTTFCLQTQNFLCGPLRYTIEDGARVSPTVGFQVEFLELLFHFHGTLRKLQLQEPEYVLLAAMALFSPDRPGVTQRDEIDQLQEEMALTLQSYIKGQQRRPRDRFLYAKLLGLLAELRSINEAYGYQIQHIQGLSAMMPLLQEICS
In short: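 HepG2-CYP2B6-hCAR double-stable cells plated, 4hr attach; cpd pin-transferred; CITCO 50 nM final; 24hr 37C/5% CO2; CellTiter-Fluor 1hr (fluorescence), then ONE-Glo luminescence.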

[8] = qHTS for Hypoxia signaling pathway (HIF-1) antagonists against the NCATS CANVASS Library (AID 1347374); also: nearly all actives have a fitted effect of over 60% in size; also: potency is read from the fitted curve at half-maximal effect
In short: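 HRE-bla ME-180 cells in medium with 0.5% dialyzed FBS received compounds (11-point series) plus CoCl2 (60 uM addition stock) for 17 hrs at 37C. Beta-lactamase activity read with CCF4 (405 nm ex, 460/530 nm em); CellTiter-Glo viability measured in same wells.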

[9] = qHTS for Hypoxia signaling pathway (HIF-1) agonists against the NCATS CANVASS Library (AID 1347375)
In short: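 ME-180 HRE-bla reporter cells; 2,000/well, 0.5% dialyzed FBS; cpd added after 5 h, 17 h 37C/5% CO2; CCF4-AM 2 h RT; FRET 460/530 nm; CellTiter-Glo viability same wells, 30 min.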

[10] = DH5-alpha competent E. coli microbial cell viability qHTS against the NCATS CANVASS Library (AID 1347377); conditions: outcome: dose series up to 46.1 µM unless noted
In short: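 qHTS, 11-pt; E. coli DH5-alpha, 0.2 OD; o/n 37C/5% CO2; BacTiter-Glo, 20 min RT; luminescence.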

[11] = qHTS for H2AX Agonists against the NCATS CANVASS Library (AID 1347378)
In short: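 TR-FRET readout (ex 320 nm, em 665/620 nm ratio) of phospho-H2AX (S139) in CHO-K1 lysates. Cells treated 3 hr at 37C with compound titration, 0.76% DMSO; lysis 30 min, antibody detection 24 hr at RT.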

[12] = qHTS for Activators of p53 Stress Response Pathway screened against the NCATS CANVASS Library (AID 1347388)
In short: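 Beta-lactamase reporter driven by p53 response elements in HCT-116 cells, read as the 460 nm/530 nm emission ratio after CCF4 loading, following 16 h of exposure to an 11-point series. Cell viability was measured in the same wells by CellTiter-Glo luminescence.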

[13] = qHTS assay for small molecule disruptors of mitochondrial membrane potential screened against the NCATS CANVASS Library (AID 1347389); also: series mostly up to about 46 µM; nearly all actives have a fitted effect of over 60% in size
In short: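 HepG2, 2,000 cells/well, attached overnight; compound 1 hr, 37C, 5% CO2; Mito-MPS dye 30 min, 37C; fluorescence 535 nm (monomer) and 590 nm (aggregate); decreased 590/535 ratio = depolarization.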

[14] = Vero-766 cells viability qHTS against the NCATS CANVASS Library: Counterscreen for Zika virus inhibition assay (AID 1347394); also: nearly all actives have a fitted effect of over 60% in size; also: potency is read from the fitted curve at half-maximal effect
In short: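 CellTiter-Glo luminescence, lower signal indicating cytotoxicity. Vero 766 cells without Zika virus, 1000 cells/well, plated overnight, then treated 72 h at 37C across an 11-point series.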

[15] = qHTS for inhibitors of Rabies Virus screened against the NCATS CANVASS Library (AID 1347402; calls by dose curve; also: series mostly up to about 46 µM)
[16] = HEK-293 Cancer Cell Toxicity qHTS against the NCATS CANVASS Library (AID 1347355); also: nearly all actives have a fitted effect of over 65% in size; also: potency is read from the fitted curve at half-maximal effect
In short: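 Luminescent ATP read-out (CellTiter-Glo, 15min at room temperature) measures survival after cells face an 11-point compound series for 72 hours at 37 degrees C/5% CO2.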

[17] = SDT Cancer Cell Toxicity qHTS against the NCATS CANVASS Library (AID 1347365); also: nearly all actives have a fitted effect of over 60% in size; also: potency is read from the fitted curve at half-maximal effect
In short: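 qHTS, SDT dog glioma line, 500 cells/well; cpds 11 pts; 72 hr, 37C, 5% CO2; CellTiterGlo ATP luminescence.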

[18] = qHTS for Inflammasome Signaling Inhibitors: IL-1-beta AlphaLISA screen against the NCATS CANVASS Library (AID 1347379);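 also: human THP-1 cells primed with LPS then triggered with ATP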
In short: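 THP-1 cells pretreated 1 hr with compound (up to 57.5 uM final), then stimulated with LPS (250 ng/mL final) and ATP (1.25 mM final). Secreted IL-1B measured by AlphaLISA after 16 hr; glyburide as positive control.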

[19] = Viability qHTS for inhibitors of the SERCaMP assay screened against the NCATS CANVASS Library (AID 1347400); also: nearly all actives have a fitted effect of over 70% in size; also: potency is read from the fitted curve at half-maximal effect
In short: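 SH-SY5Y SERCaMP MJH297 cells, 1000/well; 4 h settle, 37C/5% CO2; pin-transferred cpds; 48 h; CellTiter-Glo lum. Pos ctrl bortezomib 0.0001 - 4.6 uM.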

Row | Structure (SMILES) | Potency [1] | Potency [2] | Potency [3] | outcome [4] | Potency [5] | Potency [6] | Potency [7] | Potency [8] | outcome [9] | outcome [10] | Potency [11] | Potency [12] | Potency [13] | Potency [14] | outcome [15] | Potency [16] | Potency [17] | Potency [18] | Potency [19]
1 | CC[C@]12C=CCN3CC[C@]4(C(=C(C(=O)OC)C1)Nc1ccccc14)[C@@H]32 | inactive | inactive | inactive | inactive | inactive | inactive | inactive | inactive | inactive | inactive | inactive | inactive | inactive | inactive | inactive |  |  |  | 
2 | CCCC[C@@H]1CC[C@H]2CCCC(CCCO)N12 (stereo partly specified) | inactive | inactive | inactive | inactive | inactive | inactive | inactive | inactive | inactive | inactive | inactive | inactive | inactive | inactive | inactive | inactive | inactive | inactive | inactive
3 | CC[C@H]1CN2CCc3c([nH]c4cccc(OC)c34)[C@@H]2C[C@@H]1/C(=C\OC)C(=O)OC | inactive | 18.8 µM (active) |  | inactive | inactive | inactive | inactive | inactive | inactive | inactive | inactive | inactive |  | inactive |  | 23.5 µM (active) |  | inactive | inactive
4 | C/C=C1/CN2C3CC1C1=CCC(=O)N4c5ccccc5[C@@]3(C[C@@H]2C2=C[C@H]3C5CC6N(CC[C@@]67c6ccccc6N(C2=O)[C@@H]37)C/C5=C/C)[C@H]14 (stereo partly specified) | 18.8 µM (active) |  | 13.2 µM (active) |  | inactive |  |  |  | inactive |  |  |  | inactive |  |  | 7.43 µM (active) | 20.9 µM (active) | 21.7 µM (active) | 42.8 µM (active)
5 | CO[C@H]1[C@H](O[C@H]2CC[C@]3(C=O)[C@H]4CC[C@]5(C)[C@@H](C6=CC(=O)OC6)CC[C@]5(O)[C@@H]4CC[C@]3(O)C2)O[C@H](C)[C@H](O)[C@@H]1OC | 0.335 µM (active) | 0.0943 µM (active) | 0.209 µM (active) | inactive | inactive | 0.235 µM (active) | 0.295 µM (active) | 0.0838 µM (active) | inactive | inactive | inactive | inactive | inactive | 0.741 µM (active) |  | 0.105 µM (active) | 0.148 µM (active) | 0.685 µM (active) | 0.303 µM (active)
